Rows were chosen to be rich in hits. Some 4.8% of all compounds tested hit in one or more screens of this group.
APP 5UTR inh = inhibitors of APP translation via 5'UTR reporter, primary screen, APP 5'UTR luciferase, SH-SY5Y cells | SH-SY5Y APP 5'UTR-luciferase reporter, luminescence | inhibition, % at 2 µM | hit rate 0.82% among 190,000 | AID 1285, 2008;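 active = inhibition above a set limit, derived from the sample mean plus 3 SD, cut at about 45% in these data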
Hsp70 activator = Hsp70 transcriptional activators, primary screen, cell-based, HeLa, Hsp70 promoter luciferase, luminescence, 10 µM; HeLa Hsp70 promoter luciferase reporter; scaled: vehicle 0, proteasome-inhibitor control 100%; activation, % at 10 µM; hit rate 0.04% among 200,000; AID 1203, 2008;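 active = activation above the mean across all tested compounds plus 3 SD, cutoff set per campaign, cut at about 5.5% in these data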;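 also: 100% = MG132 at 30 µM as the positive control and 0% = DMSO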
STAT1 activator = STAT1 signaling activators, primary screen, cell-based, HTS, luciferase reporter. AID 932, 2007. hit rate 2.6% among 200,000. NIH 3T3 STAT1-luciferase reporter, IFN-gamma, luminescence; 100% = IFN-gamma alone, no compound. activation (% of control), % at 5.5 µM;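 active = activation above the screen-wide mean activation plus 3 SD, cut at about 130% in these data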;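 also: raw ratio to IFN-gamma control signal so 100% means no change and 0% no light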
NF-kB neuron act = activators of NF-kB expression in neurons, primary screen, cell-based, HTS; AID 1239, 2008; human neuronal cells, NF-kB reporter expression; hits give high values; hit rate 1.6% among 190,000; fold change at 12.5 µM; in the data active = fold change above about 3.3
Wee1 degr inh = Wee1 degradation inhibitors, primary screen, cell-based, HeLa, Wee1K328M-luciferase, luminescence. Wee1-like protein kinase (Homo sapiens), P30291. HeLa Luc-Wee1K328M stability; 100% = proteasome inhibitor MG132 effect. reporter increase, % at 5 µM. hit rate 1.2% among 220,000. AID 1321, 2008;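 active = activation above the mean of all tested compounds plus 3 SD, set per screening run, cut at about 8.8% in these data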;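 also: cells exposed to compound for 20 h before luminescence read; 0% = DMSO alone and 100% = MG132 at 30 µM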
Target sequence (P30291 whole entry K328M): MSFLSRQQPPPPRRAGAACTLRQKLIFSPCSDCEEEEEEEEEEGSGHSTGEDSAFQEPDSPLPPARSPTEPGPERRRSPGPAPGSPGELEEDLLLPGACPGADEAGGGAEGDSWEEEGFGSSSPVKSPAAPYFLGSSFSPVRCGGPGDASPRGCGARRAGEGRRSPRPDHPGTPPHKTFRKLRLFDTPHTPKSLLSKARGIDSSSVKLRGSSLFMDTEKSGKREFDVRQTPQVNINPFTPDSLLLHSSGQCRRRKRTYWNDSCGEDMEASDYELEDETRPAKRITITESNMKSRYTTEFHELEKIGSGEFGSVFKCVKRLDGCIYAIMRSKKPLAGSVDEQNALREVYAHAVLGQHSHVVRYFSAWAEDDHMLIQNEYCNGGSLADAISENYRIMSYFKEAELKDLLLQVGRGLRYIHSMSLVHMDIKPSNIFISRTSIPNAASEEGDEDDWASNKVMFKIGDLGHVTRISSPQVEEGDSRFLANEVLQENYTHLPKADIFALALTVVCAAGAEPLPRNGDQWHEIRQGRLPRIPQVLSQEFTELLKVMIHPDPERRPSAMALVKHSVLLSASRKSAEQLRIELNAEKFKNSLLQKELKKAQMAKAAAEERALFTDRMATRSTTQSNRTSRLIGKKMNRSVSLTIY
APP 5'UTR act = activators of APP 5'UTR luciferase reporter, primary screen, SH-SY5Y cells; SH-SY5Y APP 5'UTR luciferase reporter, luminescence; zero percent = DMSO vehicle wells; hit rate 1% among 190,000; activation, % at 2 µM;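 active = activation above a set limit, based on mean plus 3 SD of controls, cut at about 140% in these data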
* = called active by the depositor.

What do the screens show for `COc1ccc(-n2nc(C(=O)NCC(=O)N3CCN(c4ccccn4)CC3)c3ccccc3c2=O)cc1`?
APP 5UTR inh: -32.7; Hsp70 activator: -0.1; STAT1 activator: 137.1*; NF-kB neuron act: 1.03; Wee1 degr inh: -1.8; APP 5'UTR act: 32.7

What do the screens show for `COc1ccc2nc(NC(=O)c3ccccc3-c3ccccc3C(=O)O)sc2c1`?
APP 5UTR inh: -14.1; Hsp70 activator: 0.0; STAT1 activator: 105.8; NF-kB neuron act: 2.32; Wee1 degr inh: -4.0; APP 5'UTR act: 14.1

How did Cc1cc(C)nc(N2CCC(C(=O)NC3CCCCCC3)CC2)n1 do in these assays?
APP 5UTR inh: 6.5; Hsp70 activator: -0.2; STAT1 activator: 104.2; Wee1 degr inh: -1.6; APP 5'UTR act: -6.5

What do the screens show for `Cc1ccc(Nc2nc(N)nc(CSc3nccn3C)n2)cc1`?
APP 5UTR inh: -140.3; Hsp70 activator: 0.1; STAT1 activator: 146.3*; NF-kB neuron act: 3.75*; Wee1 degr inh: 2.0; APP 5'UTR act: 140.3*

Results for Cc1ccc(-c2n[nH]c3c2C(c2ccccc2)N(c2ccc(C(=O)O)cc2)C3=O)cc1 (configuration not stated) ?
Wee1 degr inh: -3.6

How did c1ccc(CNc2ncnc3c2cnn3-c2ccccc2)cc1 do in these assays?
APP 5UTR inh: 17.6; Hsp70 activator: -0.1; STAT1 activator: 127.0; NF-kB neuron act: 2.06; Wee1 degr inh: 2.5; APP 5'UTR act: -17.6

How did Cc1cccc(OCC(=O)NNC(=O)c2cc3ccccc3oc2=O)c1 do in these assays?
APP 5UTR inh: -5.2; Hsp70 activator: -0.4; STAT1 activator: 103.0; NF-kB neuron act: 1.59; Wee1 degr inh: -1.6; APP 5'UTR act: 5.2

How did O=C(Nc1ccc(S(=O)(=O)N2CCCCCC2)cc1)c1ccco1 do in these assays?
APP 5UTR inh: -25.7; Hsp70 activator: -0.2; STAT1 activator: 113.4; NF-kB neuron act: 3.82*; Wee1 degr inh: 0.5; APP 5'UTR act: 25.7

Results for O=C(O)c1ccc2c3c(cccc13)C(=O)N(c1cccc3ccccc13)C2=O ?
APP 5UTR inh: -8.7; Hsp70 activator: -0.1; STAT1 activator: 102.1; NF-kB neuron act: 1.11; Wee1 degr inh: -2.1; APP 5'UTR act: 8.7

Results for Cc1cc(C)nc(Nc2n[nH]c(-c3ccccc3C)n2)n1 ?
APP 5UTR inh: -94.2; Hsp70 activator: -0.2; STAT1 activator: 135.3*; NF-kB neuron act: 2.71; Wee1 degr inh: 0.7; APP 5'UTR act: 94.2

What do the screens show for `O=C(O)c1ccc(-c2nc(-c3cccc(C(F)(F)F)c3)cs2)cc1`?
APP 5UTR inh: -17.5; Hsp70 activator: -0.2; STAT1 activator: 91.1; NF-kB neuron act: 1.12; Wee1 degr inh: 2.4; APP 5'UTR act: 17.5

Results for COc1ccc(-n2c(C)cc(C(=O)CCl)c2C)cc1 ?
APP 5UTR inh: 43.7; Hsp70 activator: -0.3; STAT1 activator: 84.2; NF-kB neuron act: 3.86*; Wee1 degr inh: 1.1; APP 5'UTR act: -43.7

Results for O=[N+]([O-])c1ccc(O)c(/C=N/Nc2ccccn2)c1 ?
APP 5UTR inh: 76.3*; Hsp70 activator: -0.4; STAT1 activator: 94.3; NF-kB neuron act: 0.85; Wee1 degr inh: -2.4; APP 5'UTR act: -76.3

How did CC(C)/C=C1\CCc2c([nH]c3ccccc23)C1=O do in these assays?
APP 5UTR inh: -11.5; Hsp70 activator: -0.1; STAT1 activator: 116.1; NF-kB neuron act: 1.39; Wee1 degr inh: -1.5; APP 5'UTR act: 11.5

Results for Cc1ccc(-c2cc(-c3c(C)nn(C)c(=O)c3N)[nH]n2)cc1 ?
Wee1 degr inh: 2.0

What do the screens show for `CCN(C(=O)CN(C)Cc1cccc(Cl)c1Cl)c1c(N)n(Cc2ccccc2)c(=O)[nH]c1=O`?
APP 5UTR inh: 12.4; Hsp70 activator: -0.3; STAT1 activator: 92.8; NF-kB neuron act: 0.91; Wee1 degr inh: -2.6; APP 5'UTR act: -12.4

Results for c1ccc(-c2ccc(-c3csnn3)cc2)cc1 ?
APP 5UTR inh: -8.2; Hsp70 activator: -0.1; STAT1 activator: 132.4*; NF-kB neuron act: 2.15; Wee1 degr inh: -0.1; APP 5'UTR act: 8.2

Results for Cc1c2c(nc3c(C)cccc13)OC(C)C2 (configuration not stated) ?
APP 5UTR inh: -0.5; Hsp70 activator: 0.2; STAT1 activator: 100.7; NF-kB neuron act: 1.08; Wee1 degr inh: 0.1; APP 5'UTR act: 0.5

Results for CCOC(=O)N1CCN(Cc2ccc(O)c3ncccc23)CC1 ?
APP 5UTR inh: 11.3; Hsp70 activator: -0.1; STAT1 activator: 97.5; NF-kB neuron act: 4.79*; Wee1 degr inh: -0.8; APP 5'UTR act: -11.3

How did O=C1N/C(=C\c2ccsc2)C(=O)N1Cc1ccc(F)cc1 do in these assays?
APP 5UTR inh: -9.7; Hsp70 activator: -0.4; STAT1 activator: 96.2; NF-kB neuron act: 0.95; Wee1 degr inh: -2.2; APP 5'UTR act: 9.7

What do the screens show for `Cc1ccc2cc(CCNC(=O)c3ccco3)c(=O)[nH]c2c1`?
APP 5UTR inh: -47.3; Hsp70 activator: -0.1; STAT1 activator: 128.1; NF-kB neuron act: 2.39; Wee1 degr inh: -1.6; APP 5'UTR act: 47.3

What do the screens show for `COC(=O)c1ccc(COc2ccccc2/C=C(\C#N)C(=O)Nc2c(C)cccc2C)cc1`?
APP 5UTR inh: 20.8; Hsp70 activator: -0.3; STAT1 activator: 101.9; NF-kB neuron act: 1.29; Wee1 degr inh: -0.1; APP 5'UTR act: -20.8

Results for COc1cc(-c2ccc(NC(=O)CN3CCCCC3)c(OC)c2)ccc1NC(=O)CN1CCCCC1 ?
APP 5UTR inh: -6.7; Hsp70 activator: 0.6; STAT1 activator: 95.6; Wee1 degr inh: 8.9*; APP 5'UTR act: 6.7

Results for Cc1csc(NC(=O)c2cncc(Br)c2)n1 ?
APP 5UTR inh: -131.5; Hsp70 activator: -0.3; STAT1 activator: 128.2; NF-kB neuron act: 3.34*; Wee1 degr inh: 1.0; APP 5'UTR act: 131.5

What do the screens show for `c1ccc(-c2ncc3c(ccc4ccccc43)n2)cc1`?
APP 5UTR inh: -112.7; Hsp70 activator: 0.0; STAT1 activator: 141.2*; NF-kB neuron act: 1.17; Wee1 degr inh: -2.9; APP 5'UTR act: 112.7

Results for NNC(=O)c1cc2c(s1)CCCCCC2 ?
APP 5UTR inh: 69.7*; Hsp70 activator: 0.2; STAT1 activator: 101.1; NF-kB neuron act: 1.37; Wee1 degr inh: 2.0; APP 5'UTR act: -69.7

How did COCC1CCN(Cc2nc(-c3cccs3)no2)C1 (configuration not stated) do in these assays?
APP 5UTR inh: -48.9; Hsp70 activator: 0.3; STAT1 activator: 134.8*; Wee1 degr inh: 0.4; APP 5'UTR act: 48.9

Screens as filed in PubChem.
